Assay results published in PubChem BioAssay AID686976 (The Scripps Research Institute Molecular Screening Center, 2013).
In all, about 1,900 compounds went through this assay and about 320 (17%) were called active. The list is a sample of the results. A number with no mark means an inactive call. No stated cut-off is given here; in the data, active means inhibition above about 30%; inactive means the rest.

Tested on: CCHF virus ovarian tumor domain protease (vOTU, L protein)
Assay: CCHFV vOTU protease inhibitors, confirmation, biochemical, Pep-AMC substrate, fluorescence (AID 686976)
Details: Recombinant CCHFV vOTU, at 11.5 µM, stronger effect = higher value

Structure (SMILES)	inhibition
Cc1ccc(S(=O)(=O)/N=C2\C=C(NS(=O)(=O)c3ccc(C)cc3)C(=O)c3ccccc32)cc1	38.1% (active)
COc1ccc(C(=O)COC(=O)c2ccc([N+](=O)[O-])s2)cc1OC	12.4%
CCOC(=O)N1CCC(c2cc(=O)n(-c3ccccc3)[nH]2)CC1	-6.72%
CCOC(=O)c1ccc(Nc2cc3ccccc3c(=O)[nH]2)cc1	24.6%
Cc1oc2c(c1C(=O)N1CCOCC1)C(=O)c1ccccc1C2=O	41% (active)
COc1cc2c(cc1OC)C(Cc1cc(OC)c(OC)cc1[N+](=O)[O-])=NCC2	-18.3%
O=C(O)c1ccccc1/C=N/Nc1ccc(S(=O)(=O)Nc2ccc(Cl)cc2)cc1[N+](=O)[O-]	12.4%
O=C1NC(c2ccc(-c3ccccc3[N+](=O)[O-])o2)C(C(=O)c2ccc(Cl)cc2)C(O)(C(F)(F)F)N1 (centres undefined)	34.9% (active)
Oc1c(C=Nc2cccc3nsnc23)ccc2ccccc12	100% (active)
O=C(NC1=CC(=O)c2ccccc2C1=O)c1ccccc1	99.3% (active)
CCN(CC)C(=O)[C@@H]1C=C2c3cccc4[nH]c(Br)c(c34)C[C@H]2N(C)C1	-5.37%
Oc1c(CN2CCN(c3ccc(F)cc3)CC2)cc(Cl)c2cccnc12	-0.25%
Cc1nnc(SC(C)C(=O)Nc2ccc(S(=O)(=O)NC3CCCCC3)cc2)s1 (centres undefined)	-7.87%
CN(C)c1ccc(N/C=C/C(=O)C(F)(F)F)cc1	5.61%
NC1=CC(=O)C(=O)c2cccnc21	95.4% (active)
Cc1ccc(OCc2nnc(SC/C=C/c3ccccc3)n2Cc2ccco2)cc1	15.3%
Oc1ccc(N=Cc2sc3ccccc3c2Cl)cc1	-0.82%
CCOC(=O)c1c(C)[nH]c2c1-c1ccccc1C(=O)C2=O	98.7% (active)
Cc1ccccc1-n1c(SCC(=O)Nc2cccc3ccccc23)nc(O)cc1=O	-11.1%
CCN(CC(=O)Nc1c(F)cccc1F)C(=O)c1cnc(C)cn1	2.27%
Oc1c(Cl)cc(Cl)c(Cl)c1Cc1c(O)c(Cl)cc(Cl)c1Cl	31.2% (active)
Cn1c(=NC(=O)c2cnccn2)sc2ccccc21	5.19%
COc1ccc(S(=O)(=O)/N=C2\C=C(NS(=O)(=O)c3ccccc3)C(=O)c3ccccc32)cc1	33% (active)
Cc1cc(C(=O)N/N=C/c2ccc(O)c([N+](=O)[O-])c2)c(C)n1-c1ccc(F)cc1	8.57%
